The list is not random: actives were taken first. Their share in the collection is about 5.4%.
PNC inhibitor: High Content Assay for Compounds that inhibit the Assembly of the Perinucleolar Compartment; PC3M PTB-GFP, PNC prevalence imaging, 16 h; hits give low values; hit rate 3.1% among 140,000; activity change (PNC), negative = inhibition, % at 10 µM;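 active = readout at or below -70, meaning at least 70% loss of cells showing the perinucleolar compartment, a nuclear body marking cancer cells; inconclusive = readout between -30 and a set limit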;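 note: plate controls were DMSO wells for no effect and camptothecin positive control wells for full effect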
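PC3M cells stably expressing PTB-GFP, 750–1000 cells/well, treated 16 h at 37 °C with compound (23 nl of library stock), in duplicate. After paraformaldehyde fixation and Hoechst stain, imaged at 20x; PNC prevalence scored by image analysis.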
IMPase Li cell: qHTS Assay for Identifying the Cell-Membrane Permeable IMPase Inhibitors: Potentiation with Lithium; CHO-M1 cells, IP1 TR-FRET (IP-One), carbachol + lithium; Potency, µM (series often up to 59.4 µM), without a hit: at the highest dose activity, negative = IMPase inhibition, usual class: inhibitors; hit rate 0.35% among 210,000; AID 1457, 2008;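 note: IP1 builds up when IMPase is blocked and the TR-FRET signal falls; potency is the fitted concentration of half-maximal effect; plate controls were basal vehicle for no effect and high inhibitor control for full effect; nearly all actives have a fitted effect of over 50% in size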
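Lithium-sensitised IP1 accumulation assay; M1-expressing CHO cells treated 30 min at 37C with compound. Competitive antibody detection by time-resolved FRET followed a 10 min room-temperature lysis step.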
IMPase cell inh: qHTS Assay for Identifying the Cell-Membrane Permeable IMPase Inhibitors. Inositol monophosphatase 1 (Rattus norvegicus), P97697. CHO-M1 cells, IP1 accumulation, HTRF TR-FRET ratio. inhibition (IP1 accumulation), % at 46.1 µM. 120,000 tested, under 10 active; active = well fitted curve in the direction sought with a large enough effect in the signal ratio, not every such curve was filed as active; inconclusive = small, poorly fitted or top-dose-only effect, or a change in a side signal; inactive = no such curve, though single readings can be large or run the other way; the % refers to the signal ratio;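 note: cells stimulated with carbachol in lithium chloride buffer; plate controls were DMSO basal wells for no effect and reference inhibitor wells for full effect; higher means more IMPase inhibition seen as more IP1 and lower FRET ratio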
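CHO-M1 cells (CHO stably expressing M1 receptor), compound up to 46 uM final, stimulated with carbachol (50 uM as added) in buffer with 50mM LiCl, pH 7.4, 30 min at 37C. Cytosolic IP1 read by TR-FRET; AC50 from Hill fits.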
ALOX12 inhib: qHTS Assay for Inhibitors of 12-hLO (12-human lipoxygenase); Polyunsaturated fatty acid lipoxygenase ALOX12 (Homo sapiens), P18054; purified 12-hLO, xylenol orange hydroperoxide absorbance; Potency, µM (highest dose often 57.1 µM), without a hit: top-dose activity change, negative = inhibition, usual class: inhibitors; hit rate 0.12% among 150,000; AID 1452, 2008; note: potency is the fitted concentration of half-maximal effect; nearly all actives have a fitted effect of over 55% in size
Target sequence (P18054 whole entry, looked up): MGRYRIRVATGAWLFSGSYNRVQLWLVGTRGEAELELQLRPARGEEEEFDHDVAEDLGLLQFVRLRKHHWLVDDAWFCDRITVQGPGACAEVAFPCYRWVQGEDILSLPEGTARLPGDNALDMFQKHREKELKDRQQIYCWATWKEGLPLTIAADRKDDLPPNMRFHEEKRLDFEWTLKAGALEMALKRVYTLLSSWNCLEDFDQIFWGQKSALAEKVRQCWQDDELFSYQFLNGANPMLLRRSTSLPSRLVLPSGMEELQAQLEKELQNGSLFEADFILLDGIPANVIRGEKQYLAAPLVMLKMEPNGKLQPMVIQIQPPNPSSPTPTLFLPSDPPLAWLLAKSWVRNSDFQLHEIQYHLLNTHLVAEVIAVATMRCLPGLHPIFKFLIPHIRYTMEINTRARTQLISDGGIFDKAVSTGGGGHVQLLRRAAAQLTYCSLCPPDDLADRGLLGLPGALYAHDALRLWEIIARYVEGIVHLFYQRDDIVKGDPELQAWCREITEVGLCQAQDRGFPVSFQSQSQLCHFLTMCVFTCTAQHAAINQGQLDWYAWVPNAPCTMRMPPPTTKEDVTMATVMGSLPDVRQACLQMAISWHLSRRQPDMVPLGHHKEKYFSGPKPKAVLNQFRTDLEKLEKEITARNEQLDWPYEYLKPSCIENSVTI
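Purified human 12hLO (150 nM), preincubated 15 min with compound, then 40 uM arachidonic acid for 30 min, room temperature, Hepes pH 7.0 with 0.01% Triton X-100. Hydroperoxide detected by ferrous iron/xylenol orange; 573/405 nm absorbance ratio gives reaction progress.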
15-hLO-2 inh: qHTS Assay for Inhibitors of 15-hLO-2 (15-human lipoxygenase 2); purified 15hLO-2, xylenol orange hydroperoxide absorbance; hit rate 0.56% among 110,000; Potency, µM (top dose mostly 57.1 µM), for inactives: at the highest dose activity change, negative = inhibition, usual class: inhibitors; note: potency is the fitted concentration of half-maximal effect; nearly all actives have a fitted effect of over 60% in size
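Enzyme 50 nM, AA 45 uM, 25 mM Hepes pH 7.5 + 0.01% Triton X-100; cpd preinc 15 min RT, rxn 90 min RT; stop/detect with 200 uM XO + 300 uM Fe(II) in 50 mM H2SO4, 30 min; A573/A405.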
HPGD block: qHTS Assay for Inhibitors of HPGD (15-Hydroxyprostaglandin Dehydrogenase); AID 894, 2007; hit rate 4.3% among 150,000; purified HPGD, NADH fluorescence kinetic, PGE2 substrate; 15-hydroxyprostaglandin dehydrogenase [NAD(+)] (Homo sapiens), P15428; Potency, µM, for inactives: top-dose activity change, negative = inhibition, actives largely listed as inhibitors; active = well fitted inhibition curve with a large enough effect, not every such curve was filed as active; inconclusive = small, poorly fitted or top-dose-only effect, or another doubt; inactive = no such curve, though single readings can be large or run the other way; note: potency is the fitted concentration of half-maximal effect
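NADH formation kinetics: reaction with 30 uM PGE2 and 1 mM NAD+ (final), 20 nM enzyme, Tris-HCl pH 8 with Tween 20, after 15 min compound preincubation at room temperature. Fluorescence change, last versus first of five reads.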
Starred values were filed as active, the others as inactive; [ ] = remark or other dose. Unless noted, calls come from the whole dose curve; as a rule, active = well fitted curve in the direction sought with a large enough effect; inconclusive = small, poorly fitted or top-dose-only effect, or another doubt; inactive = no such curve, though single readings can be large; an effect the other way counts as inactive or inconclusive. Unless noted, % is set by controls: 0 for no effect and ±100 for the full control effect.

What do the screens show for `COC(=O)/C=C\c1cc(O)ccc1O`?
IMPase Li cell: 25.9%; IMPase cell inh: 8.0; ALOX12 inhib: -8.6%; 15-hLO-2 inh: inconclusive; HPGD block: 2.24µM*

How did COC(=O)/C=C/C(=O)Nc1ccc(O)c(Cl)c1 do in these assays?
PNC inhibitor: 0.1; IMPase Li cell: 2.8%; ALOX12 inhib: -2.4%; HPGD block: -13.3%

How did O=c1c(-c2cccc(F)c2)nc2cncnc2n1Cc1ccccc1Cl do in these assays?
IMPase Li cell: 12.4%; 15-hLO-2 inh: 5.5%

How did CC(=O)c1c(C)[nH]c(C(=O)OCC(=O)Nc2cc(S(=O)(=O)N3CCCC3)ccc2Cl)c1C do in these assays?
PNC inhibitor: -107.7*; IMPase Li cell: 11.3%; IMPase cell inh: 5.9; ALOX12 inhib: 1.2%; HPGD block: -8.7%

How did COc1ccc(Cl)cc1NC(=O)C1CCCN(S(=O)(=O)c2cccc3nonc23)C1 (centres undefined) do in these assays?
PNC inhibitor: -100.0*; IMPase Li cell: 1.0%; IMPase cell inh: -5.6; ALOX12 inhib: 1.9%; HPGD block: -18.1%

Results for COC(=O)C1=C(C(=O)OC)[C@@H]2Nc3ccccc3[C@@]23C[C@@H](C(=O)OC)N(S(=O)(=O)c2ccc(Br)cc2)C3=N1 ?
IMPase Li cell: 10.7%; ALOX12 inhib: -5.0%[11.4 µM]; HPGD block: -6.5%

Results for CCCCNC(=O)N1CCc2ccccc2C1 ?
PNC inhibitor: -113.8*; IMPase Li cell: 0.1%; ALOX12 inhib: 0.6%; HPGD block: -6.0%

How did COc1ccc2c(c1)c(CCN1C(=O)c3ccccc3C1=O)cn2C(=O)c1ccco1 do in these assays?
PNC inhibitor: -3.5; IMPase Li cell: 8.91µM*; IMPase cell inh: -10.3; ALOX12 inhib: -3.3%; 15-hLO-2 inh: -5.9%; HPGD block: inconclusive

What do the screens show for `COC(=O)C1CCN(S(=O)(=O)c2ccc(NC(C)=O)cc2)CC1`?
PNC inhibitor: -27.7; IMPase Li cell: 41.4%[38.3 µM]; IMPase cell inh: 6.0; ALOX12 inhib: 0.8%; 15-hLO-2 inh: -0.6%; HPGD block: 0.5%

How did CCCC(=O)NCc1cc(-c2nn(C)c(=O)c3ccccc23)ccc1C do in these assays?
PNC inhibitor: -8.5; IMPase Li cell: 1.2%[38.3 µM]; IMPase cell inh: 9.9; ALOX12 inhib: 7.0%; 15-hLO-2 inh: 0.1%; HPGD block: 17.8µM*

Results for C[C@H]1Cc2c(COc3ccccc3)nc3c(c2CO1)CN(C(=O)c1cccnc1)CC3 ?
IMPase Li cell: -0.6%; ALOX12 inhib: 0.4%[11.4 µM]; HPGD block: -3.1%

Results for Cn1c(=O)c2[nH]c(SCCN3CCOCC3)nc2n(C)c1=S ?
IMPase Li cell: 3.0%; ALOX12 inhib: 2.7%[11.4 µM]; 15-hLO-2 inh: 5.9%[11.4 µM]; HPGD block: 5.62µM*

How did O=C(CCCOc1ccc(Cl)cc1Cl)N1CCc2ccccc2C1 do in these assays?
PNC inhibitor: -19.0; IMPase Li cell: -4.8%; IMPase cell inh: 9.8; ALOX12 inhib: -24.6%; HPGD block: 2.51µM*

How did Cc1cc(C)nc(NS(=O)(=O)c2ccc(NC(=O)CSc3nc4ccccc4[nH]3)cc2)n1 do in these assays?
PNC inhibitor: -0.3; IMPase Li cell: -0.5%; ALOX12 inhib: 0.5%; HPGD block: -5.1%

How did Cc1ccc(CCNC(c2ccc(F)cc2)c2nnc(-c3ccccc3Cl)o2)cc1 (centres undefined) do in these assays?
IMPase cell inh: 7.4

What do the screens show for `COc1ccc(C2CC(c3ccccc3)n3nnnc3N2)cc1` (centres undefined)?
PNC inhibitor: -110.7*; IMPase Li cell: 0.7%[38.3 µM]; IMPase cell inh: -1.4; ALOX12 inhib: 2.0%; 15-hLO-2 inh: -4.2%; HPGD block: -7.2%

Bioassay records: PubChem BioAssay, National Center for Advancing Translational Sciences (NCATS)
